± gives the standard deviation of the averaged measurements. In all, about 25,000 sequences were measured (“ln(normalized median fluorescence intensity)”: median about 7.9, highest 2% from about 11 on). For the sample, the highest values were picked, then their nearest neighbours and some sequences at random.
What follows are sequences tested on PfAP2-I AP2 domain 3 (GST-tagged) (assay: gcPBM binding intensity (ln(normalized median fluorescence intensity)); higher = stronger DNA binding).
Summary of the method: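 After 1 h on an Agilent 4 × 180k array of primer-extended double-stranded 36-bp intergenic genomic probes and negative controls, bound GST-tagged P. falciparum DNA-binding domains were detected with Alexa488 anti-GST antibody and scanned at 488 nm. The domains had been expressed in E. coli, and binding took place in 1× PBS with 1% milk, 0.2 mg/ml BSA, 0.5% salmon testes DNA and 0.03% Triton X-100. Binding intensity is the highest Masliner-normalised natural-log median intensity across replicate spots of either probe orientation.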

Sequence	gcPBM binding intensity (ln)
AATATGAAATATATTACACACATTTATATGTTGAAA [CACACA_site1427]	7.59 ± 0.39
ATAACTTTTTAAAAGACACACATAAGAAAAACAAAA [CACACA_site723]	8.08 ± 0.64
AATATAATATAATGCACACATAAACAAAAAAAAAAT [CACACA_site1304]	10.9 ± 0.96
TTTTGTTTATGTGTGCATTATATTATATTTTTTATT [TGCATGCA_negctrl_site146]	10.9 ± 0.45
ATATATATATATAAAGTGCAAAAATGAAAGTAAGAC [GTGCAC_site9850]	10.4 ± 0.21
TATAAAAATAAGCACACACACAAATATATATTTATT [CACACA_site922]	8.12 ± 0.25
GTTTATATGTTCATAGTGCATATATGTTGATTTATT	10.2 ± 0.33
TAAATCACAAAATTATGTACTAAGAAGGAGCAACAT [XGTACX_site6742]	8.05 ± 0.45
ATTATGTACAAAATGGTGCAATATTATACATATATA [GTGCAC_site9468]	11.1 ± 0.49
TACCTTTTTTATGTTGCACACTGGGATGTTTTCTAA [CACACA_site1653]	9.51 ± 0.15
TATATATATATATATTGTACACATTGTGTTTAAATA [XGTACX_site5104]	9.43 ± 0.44
TTTTTATAAAATTTTATGAGCTCGGAAAAAATAAAC [GTGCAC_negctrl_site637]	8.49 ± 0.48
ATAAGATAGGCATATACACACATTTATTTACAGATA [CACACA_site5754]	7.71 ± 0.67
ATATAGATCTACACTGCACACATTTTTAACACTGCT [CACACA_site1882]	9.04 ± 0.5
AATTTTTTTTTCTTTTGTACGTAAATATGTGTAGGC [XGTACX_site215]	8.33 ± 0.26
TATCAATATTAAAAAGTGCAAAATAAAATATAAAAT [GTGCAC_site9486]	10.7 ± 0.23
AAAAAGAACAGAAACACACAAATAAAATAAAATTGT [CACACA_site6921]	7.72 ± 0.61
TTTTTTTTTTTTTTGTGTACATATAATGCACATTAT [XGTACX_site6505]	11.1 ± 0.93
ATTTATTAATCATATACACACATATATTTGTATTTA [CACACA_site1336]	7.67 ± 0.49
ATACTATTTAAATGGGTGCTAAAAATAACAAAAATT	9.65 ± 0.085

Sequence	gcPBM binding intensity (ln)
GCTATTAATTTATAAGCACACAATATAAATATATAT [CACACA_site2251]	8.46 ± 0.057
ATTATATTTATGTTGGTGCATTATACATGAAATTTA	11.5 ± 0.43
AAAAATACAATTTTCTTGCACTTTGTTGCATTGTAA	9.79 ± 0.32
TTTCAATTTATCAGTGTGCACAAAAATAAAATAAAA	10.88 ± 0.028
AGTTTGTTTTTTTTTTTTTTTTCCTGTCACAAACAA [CACACA_negctrl_site1093]	8.22 ± 0.62
ACTTTAAAAAGATTCACACAAAATATATAAAAATAT [CACACA_site5334]	7.75 ± 0.39
TTTTTGTAAAATAAACGTACAAAACAATTGTTCATT [XGTACX_site6537]	7.82 ± 0.4
TATACTTTATATATTTTGTATATATATTTTTTTTAT [TGCATGCA_negctrl_site530]	7.5 ± 0.28
AGAATTAAAATAAAGGTGCATTTTTTTGTTTCATGT	9.94 ± 0.23
ATATATCCAATATATATATATATATATATATATATA [CACACA_negctrl_site160]	9.2 ± 0.67
TACTTATTTGATTGGGTGCATATATATAGTATGTAT [GTGCAC_site9845]	11 ± 0.73
TATAATATATGTATATGTACTTATGTTGAGAAACAT [XGTACX_site2117]	7.72 ± 0.59
ATGTTACACCGACACACACACATAAAAAAACAAAAA [CACACA_site5750]	8.15 ± 0.34
TCCTTATATTTGCACACACACACAAGAAAATGAAAA [CACACA_site6613]	10.3 ± 0.54
TGTATAACCTGTGTTACACACATTAAAATTTATATA [CACACA_site4449]	7.67 ± 0.46
AGAAGAAAAGAAATATGTACATAAACGTCTGAACTA [XGTACX_site1699]	7.8 ± 0.71
AACCTTACACAAGGGGTGCAATATTATTTCGATAAA [GTGCAC_site9600]	11.5 ± 0.66
TATAATATTAATGACTGTACTCATACGTATATTTAT [XGTACX_site5493]	7.79 ± 0.3
TATCATTTATATATGTGTACTTATTTATTTATTTAT [XGTACX_site7961]	7.96 ± 0.28
CAAATATACATATGTAGTACATGTTGTAGATAATTT [XGTACX_site2790]	8.01 ± 0.5

Sequence	gcPBM binding intensity (ln)
ATATTTTTTACTATTACACACAAGGGATTATTATTT [CACACA_site3915]	7.99 ± 0.69
TTTTTTCTTAAAATTTGTACATAGTGCAATTTTTTT [XGTACX_site5509]	9.5 ± 0.69
TATTTTTATTATATGGTGCATATATACATACATATA	10.7 ± 0.79
AAAAAAAAAAAAAAAGTGCATTAATAAATTTTAATA	11.5 ± 0.61
ACTTATTGTGGTTTTGCATGTAGCATTTTTACATAC [TGCATGCA_site247]	8.62 ± 0.91
TATTTCTTTTGGTTGGTGCATAAAATAATACAATAT [GTGCAC_site9916]	11.2 ± 0.59
GTATTATTATTTTATGCATGTACATTGAATTATATT [TGCATGCA_site34]	8.26 ± 0.44
TAATTTTCAATAATTTGTACATAATTTTTATAAATT [XGTACX_site8133]	7.49 ± 0.3
AGGATATATAATTAAGTGCATTAATTCAAAATAAAA [GTGCAC_site9702]	11.5 ± 0.54
AATCACAACGAACACACACACAAAAAAAAAAAAAAA [CACACA_site6790]	7.96 ± 0.54
AAATTATTATCGTTAATATGTATATATGTGCCAAGT [TGCATGCA_negctrl_site557]	8.06 ± 0.44
TTATATTAATTTTGTTGTACTATTTGTGCATTAAAT [XGTACX_site4790]	11.1 ± 0.78
AATGTCCTTATTTGCACACACACATATAAGAAATTT [CACACA_site3186]	9.91 ± 0.23
ATTTTAATAAAATATGTACACACATACACCCATATA [CACACA_site8326]	8.15 ± 0.34
TTTATTTATGTGTGGGTGCATATACGTATGATGTAT	11 ± 0.72
GAATAAATATTAAATGTGCACTTGAATAGATGTAAA	10.1 ± 0.16
TTTTTTGAATTTAAAAGTACAGGCTTTTACCAAATA [XGTACX_site1356]	7.7 ± 0.45
CCACGAGAATATATAGTGCATAATAATTTTTTTTTG	11.1 ± 0.4
TAATAAATGTTATTAGTGCATAATAGATAATATATT	10.8 ± 0.64
TTAAAAAAGTAATTAACACACAATAATGTAATGCAT [CACACA_site4176]	8.18 ± 0.55
